Test results published in PubChem BioAssay.
Values without a mark were called inactive. A call without a number means that no potency is given here. For part of these data: Potency and affinity values are given separately. The source made the active and inactive calls. Unless noted, how the calls were made is not given here.

Assays:
[1] = antimalarial activity against Dd2 strain (AID 2302;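 active means growth inhibition above 50% at the single 2 µM test dose, taken to imply half-maximal potency below 2 µM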); settings: P. falciparum Dd2 in RBCs, LDH growth readout, 72 h; at 2 µM; active compounds read high
[2] = human hepatoma cell viability loss – ATP luminescence, cytotoxicity control for P. falciparum antimalarial project, primary screen (AID 2303;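 active means inhibition above 50%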); settings: HepG2 viability, 24-48 h, at 10 µM, active compounds read high
[3] = molecular target: L-lactate dehydrogenase (Plasmodium falciparum (isolate CDC / Honduras)) (UniProt Q27743); test: PfLDH activity inhibition – cell lysate, 3D7 strain, counter-screen for P. falciparum growth inhibition project (AID 2304); settings: P. falciparum 3D7 crude extract, LDH APAD/NBT absorbance; at 2 µM; active compounds read high
[4] = inhibition of 3D7 malaria parasite growth – strain 3D7 (AID 2306); settings: P. falciparum 3D7 erythrocytic growth, LDH absorbance, 72 h; at 2 µM; active compounds read high
[5] = molecular target: Calcium-dependent protein kinase 1 (Plasmodium falciparum (isolate 3D7)) (UniProt P62344); test: PfCDPK1 kinase inhibitors, biochemical, TCAMS library (AID 1159585; cut-off not given, nearly all actives have IC50 up to about 0.98 µM;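 further: inhibitors leave more ATP so luminescence rises with inhibition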); settings: recombinant PfCDPK1, Kinase-Glo ATP depletion luminescence
[6] = molecular target: Plasmodium falciparum protein kinase 6 (PK6, PF3D7_1337100) (UniProt Q8IDW1); test: PfPK6 kinase inhibitors, biochemical, TCAMS library (AID 1159586); settings: recombinant PfPK6, Kinase-Glo ATP depletion luminescence
[7] = molecular target: Protein kinase 7 (PK7), Plasmodium falciparum 3D7 (PF3D7_0213400) (UniProt Q7YTF7); test: inhibition of Plasmodium PK7 catalytic activity – biochemical, TCAMS antimalarial set, Kinase-Glo luminescence (AID 1159587); settings: recombinant PfPK7, Kinase-Glo ATP depletion luminescence
[8] = molecular target: Calcium-dependent protein kinase 4 (Plasmodium falciparum (isolate 3D7)) (UniProt Q8IBS5); test: PfCDPK4 kinase inhibitors, biochemical, TCAMS library (AID 1159588; cut-off not given, nearly all actives have IC50 up to about 0.91 µM); settings: recombinant PfCDPK4, Kinase-Glo ATP depletion luminescence
Calcium-dependent protein kinase 4 (Plasmodium falciparum (isolate 3D7)), sequence (Q8IBS5 whole entry, looked up): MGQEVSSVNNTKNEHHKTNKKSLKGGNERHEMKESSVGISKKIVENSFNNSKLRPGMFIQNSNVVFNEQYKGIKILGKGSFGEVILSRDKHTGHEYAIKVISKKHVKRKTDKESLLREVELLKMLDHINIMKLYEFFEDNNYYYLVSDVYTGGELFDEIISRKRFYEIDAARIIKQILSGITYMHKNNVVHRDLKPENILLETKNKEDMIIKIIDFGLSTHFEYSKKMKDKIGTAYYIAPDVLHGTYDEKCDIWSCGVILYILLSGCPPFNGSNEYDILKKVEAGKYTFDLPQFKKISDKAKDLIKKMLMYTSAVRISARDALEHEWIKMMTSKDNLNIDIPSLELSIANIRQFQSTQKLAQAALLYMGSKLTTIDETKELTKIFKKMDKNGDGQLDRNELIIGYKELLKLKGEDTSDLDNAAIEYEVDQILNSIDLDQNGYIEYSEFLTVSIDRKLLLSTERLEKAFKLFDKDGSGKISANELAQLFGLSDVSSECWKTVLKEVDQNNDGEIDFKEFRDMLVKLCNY

L-lactate dehydrogenase (Plasmodium falciparum (isolate CDC / Honduras)), sequence (Q27743 whole entry, looked up): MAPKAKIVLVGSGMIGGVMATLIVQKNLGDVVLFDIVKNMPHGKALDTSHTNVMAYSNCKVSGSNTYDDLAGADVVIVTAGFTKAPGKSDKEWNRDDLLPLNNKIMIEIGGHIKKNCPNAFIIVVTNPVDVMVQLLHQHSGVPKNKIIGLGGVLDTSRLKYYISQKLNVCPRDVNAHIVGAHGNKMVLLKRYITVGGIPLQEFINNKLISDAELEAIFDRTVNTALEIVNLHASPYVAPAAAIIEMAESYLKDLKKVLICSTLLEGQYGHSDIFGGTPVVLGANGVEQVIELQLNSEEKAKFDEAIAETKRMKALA
Protein kinase 7 (PK7), Plasmodium falciparum 3D7 (PF3D7_0213400), sequence (Q7YTF7 1-343): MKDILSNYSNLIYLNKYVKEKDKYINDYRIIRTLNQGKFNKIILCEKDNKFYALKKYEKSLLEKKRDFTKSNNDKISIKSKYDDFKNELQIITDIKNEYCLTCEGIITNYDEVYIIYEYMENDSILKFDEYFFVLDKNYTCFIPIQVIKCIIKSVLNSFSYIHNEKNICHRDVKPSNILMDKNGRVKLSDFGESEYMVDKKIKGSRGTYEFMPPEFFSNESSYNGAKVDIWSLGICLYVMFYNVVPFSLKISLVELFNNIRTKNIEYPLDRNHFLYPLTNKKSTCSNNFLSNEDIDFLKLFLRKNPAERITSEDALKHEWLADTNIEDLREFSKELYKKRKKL
Plasmodium falciparum protein kinase 6 (PK6, PF3D7_1337100), sequence (Q8IDW1 1-305): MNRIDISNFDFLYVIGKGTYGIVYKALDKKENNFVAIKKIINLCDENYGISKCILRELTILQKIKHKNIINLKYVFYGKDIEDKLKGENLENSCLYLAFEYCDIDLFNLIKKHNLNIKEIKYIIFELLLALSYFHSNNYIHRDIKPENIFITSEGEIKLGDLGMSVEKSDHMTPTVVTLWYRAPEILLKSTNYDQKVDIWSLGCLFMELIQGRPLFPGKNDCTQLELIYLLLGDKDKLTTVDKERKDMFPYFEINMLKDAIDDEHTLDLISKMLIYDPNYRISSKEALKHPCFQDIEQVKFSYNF
Calcium-dependent protein kinase 1 (Plasmodium falciparum (isolate 3D7)), sequence (P62344 whole entry, looked up): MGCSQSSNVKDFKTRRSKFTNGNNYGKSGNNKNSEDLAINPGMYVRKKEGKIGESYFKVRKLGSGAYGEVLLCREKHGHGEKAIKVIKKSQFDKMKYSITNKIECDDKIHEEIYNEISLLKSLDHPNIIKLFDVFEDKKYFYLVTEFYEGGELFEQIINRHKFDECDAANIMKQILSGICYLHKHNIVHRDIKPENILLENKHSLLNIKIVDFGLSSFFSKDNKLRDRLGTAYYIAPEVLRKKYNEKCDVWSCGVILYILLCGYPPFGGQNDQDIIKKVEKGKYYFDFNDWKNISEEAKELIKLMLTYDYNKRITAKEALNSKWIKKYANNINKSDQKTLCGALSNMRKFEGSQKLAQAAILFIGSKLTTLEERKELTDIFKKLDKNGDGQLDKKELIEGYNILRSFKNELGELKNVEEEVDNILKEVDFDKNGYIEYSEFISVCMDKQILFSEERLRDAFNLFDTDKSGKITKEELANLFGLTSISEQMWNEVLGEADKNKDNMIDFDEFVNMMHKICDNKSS

For `O=C(Nc1ccc(C(=O)OC[C@@H]2CCCN3CCCC[C@H]23)cc1)c1ccc([N+](=O)[O-])cc1`, the growth inhibition [1] was 25%, the inhibition [2] was 5% and the inhibition [3] was 2%. The growth inhibition [4] was 95% (active), the outcome [5] was “inactive” and the outcome [6] was “inactive”. For the same molecule, the outcome [7] was “inactive” and the outcome [8] was “inactive”.
In the case of `O=C(Nc1ccc([N+](=O)[O-])cc1Br)c1cc2ccccc2nc1Cl`, the growth inhibition [1] is reported as 68% (active), the inhibition [2] is reported as -4% and the inhibition [3] is reported as 2%. The growth inhibition [4] was 97% (active), the outcome [5] was “inactive” and the outcome [6] was “inactive”. The outcome [7] was “inactive” and the outcome [8] was “inactive”.
`COc1ccc(-c2cccc(NC(=O)c3cccc(C#N)c3)c2)cc1CN(C)CCO` gave a growth inhibition [1] of 30%, an inhibition [2] of 28% and an inhibition [3] of -7%. For the same molecule, the growth inhibition [4] was 96% (active), the outcome [5] was “inactive” and the outcome [6] was “inactive”. The outcome [7] was “inactive” and the outcome [8] was “inactive”.
